# The supplement of paper PMC6555819
# Tested on: VDR:RXRa (NR concentration 270 nM, RXRa partner concentration 90 nM)
# Assay: PBM binding z-score (relative to random genomic background probes); higher = stronger binding; sequences stand for … in GC…GCGATTGACAGCGTAGAATGAAGG
# Protocol: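 Protein-binding microarray (Agilent 4x180K custom design, double-stranded 60-nt probes: 5' GC cap, 34-nt variable region, 24-nt constant primer region; full probe sequence given). Purified or IVT nuclear receptor:RXRα heterodimers (3:1 NR:RXRα, mostly 270:90 nM) or homodimers were incubated for 1 h in PBS with 2% milk and no ligand, then detected with Alexa488 antibodies. Fluorescence from o1-orientation probes (~5 replicates averaged) was converted to z-scores against 500 random hg19 background probes. Variable regions are seed direct-repeat (DR0–DR5) sites, all their single-nucleotide variants and half-site ablations.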
row,Sequence,PBM binding z-score
1,TCTTGTAGATTAAAGGTTAAGAAAGCCGAAGCCT,1.09
2,TCATATAGTTAAACAGGTGAAAGTCCGTAAGTTA,1.21
3,TGAATGAGGTTAAAGATCAGGGGACGTGGCGTCG,1.88
4,ATCTCTAGGTACAGATAGTTCAGTGAATGCAAAT,1.18
5,CCAGACAGGTGAGAAGGTAACGCAGCCTCGATTA,-0.101
6,CAAACTAGGTCACAGCGGTCAAAGTCCGTGCGTA,5.9
7,GGAACGAGGGCATTCGACTTGATAGCATGGCGAT,1.35
8,ATACCAAGGTGATCGTGAGGTCGTTGATACTAAC,3.23
9,AATACAGGGTCATCGTTGGCCAGAGTACGCACAG,5.13
10,CGTCCAAGGTCATAGCAGGTCAGTGAAGACAGAT,5.93
11,GCATATAGGTAATACAAGGTGAAAGTGCGATTGT,0.469
12,ATATGTAGGTTAGGTGGGGTCATTCAGACTAGGC,6.5
13,AGAATGAGGTTGCCAAAGATCAGGGAAACGCTTG,0.143
14,CCTCGGAGGACAACATGAGGTCAGAGCTGCCAGA,2.98
15,GCGACTGGGGCAAAGCAGGTTACCATGAGGTTGG,0.114
16,TCTTGTAGACCAACAGGAGGTTAAGAAAGATCGA,0.492
17,ATATGTAGGTTTAGGGTCATTCAGGTTGGTTCGC,5.54
18,CCTACTGGGGCAAGGTCATTGATCAGTCAAAGCA,3.59
19,ATCTCTAGGTAAAGTTCAGTGAAAGATCGATAGA,1.73
20,CGTCCAAGGTCAGAGAGGTAAGTGAATGCCGAGT,4.27

row,Sequence,PBM binding z-score
1,GCTGCTAGGTCAGGTTTGTCAGCTAACGGGTACG,0.236
2,AATACAGGGTCATCGTAGGCCAGAGTACGCACAG,5.37
3,CGAACGAGGGCATGAGTTGATAGCCAATGCCGAT,1.09
4,GGTACAGGGTCAAGGCCAGAGTACGCGTATTGAT,4.52
5,ATATGTAGGTTAAGTGTCATTCAGGTTGGTTCGC,2.28
6,CGTCCAAGGTCAAAGGTCAGTGTAGAGATGACGG,6.6
7,TCGAGTAGGTTACCCATGGGGCATTCAGCTTTCT,-0.0423
8,TCTCGGCGGACACGAAGGTCAGAGCTTTCCAGAG,0.658
9,TAGCCTAGGTCTTTGGGCCAGTATAGTACGCATC,-0.592
10,GCGACTGGGGCATCAGCAGGTGACCATAACTTAA,-0.635
11,TAGCCTAGGTCATTGGTCCAGTATAGTACGCATC,2.55
12,AGAATGAGGTTATACGTAGATCAGGGTAGAAAGT,1.49
13,CCTACTGGGACAAAGGTCATTGATTCCAATGCTC,4.67
14,CGAACTAGGTAATTGACAGGACAGTGAATAGTAA,-0.257
15,TCATATAGGTAAAGGTGAGAGTCGAACGATATGA,0.633
16,CGTCCAAGGTCAATGCCAGGTCAGTGAAAGCATT,4.96
17,GCGACTGGGGCAAAGCAGGTTACCTTAAGGTTGG,0.0193
18,CCTATTAGTTGACCATAAGGTCAACCGAAGCTCG,3.95
19,GCGACTGTGGCAAAGCAGGTTACCATAAGGTTGG,-0.352
20,GCTAGTTGGTCACTAAAAGGTCACACACCGGTCG,4.17
